# Assay outcomes as filed in PubChem BioAssay.
# aSyn yeast inh = inhibitors of alpha-synuclein toxicity in yeast | 0.14% of 370,000 active | Potency, µM (highest dose often 46.1 µM), for inactives: at the highest dose growth rescue (activation), usual class: activators | AID 652106 | Yeast expressing alpha-synuclein, growth rescue, BacTiter-Glo, 24 h; also: % of control where 0% means no effect; nearly all actives have a fitted effect of over 65% in size
#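 Rescue of yeast growth: cells expressing toxic alpha-synuclein, induced in galactose at OD600 0.02, incubated with compound 24 h at 30 C. ATP luminescence quantified growth; inhibitors of toxicity appear as activators.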
# FUS suppressor = FUS proteinopathy suppression in yeast | S. cerevisiae FUS-expressing, growth rescue, OD600, 24 h | AID 1347120 | 0.24% of 390,000 active | Potency, µM (series often up to 76.6 µM), actives largely listed as activators;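 also: plate controls were DMSO vehicle for no effect and reference control for full effect; nearly all actives have a fitted effect of over 55% in size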
#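 Compound concentration series was pinned onto galactose-induced FUS-expressing yeast seeded at OD 0.005. Plates sat 24hr at 30C; absorbance at 600 nm gave growth. DMSO served as background control.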
# GRP78 ERSR act = induces the endoplasmic reticulum stress response in human glioma cells | U87-MG GRP78 promoter luciferase reporter, 16 h | Potency, µM, for the others: top-dose activation, hits mostly activators | 0.02% of 420,000 active | AID 602332; also: series mostly up to about 76 µM; % of control where 0% means no effect; nearly all actives have a fitted effect of over 35% in size
#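 ERSR induction read as luciferase luminescence (Bright-Glo, 10 min at room temperature) in stably transfected human U87-MG glioma cells exposed to compounds for 16 h, using GRP78 as sensor.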
# Abeta rescue = restores growth of yeast expressing A-beta42 peptide; Potency, µM (highest dose often 46.1 µM), usual class: activators; AID 1347071; 0.063% of 410,000 active; yeast expressing A-beta42, growth rescue, OD600, 48 h; response scale: 0% DMSO, 100% iron-clioquinol control; also: nearly all actives have a fitted effect of over 55% in size
#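 Growth rescue measured by 600 nm absorbance after 48 h yeast culture at 30 C with compound. Values normalized between DMSO and an equimolar ferric chloride plus clioquinol control.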
# MBNL1-CUG inh = inhibitors of human MBNL1 binding to CUG repeat RNA; Q9NR56; TR-FRET MBNL1-His/biotin-(CUG)12 binding, 665/545 ratio; Potency, µM (titrated, usually from 57.5 µM), without a hit: at the top dose activity change, negative = inhibition, hits mostly inhibitors; 0.036% of 280,000 active; AID 2675; active = well fitted inhibition curve with a large enough effect in the signal ratio, with a control signal flat, not every such curve was filed as active; inconclusive = small, poorly fitted or top-dose-only effect, or effect the other way, or a change in a side signal; inactive = no such curve, though single readings can be large or run the other way; the % refers to the signal ratio; also: % is scaled to controls: 0 for no effect and ±100 for the full control effect
# Target sequence (Q9NR56 whole entry, looked up): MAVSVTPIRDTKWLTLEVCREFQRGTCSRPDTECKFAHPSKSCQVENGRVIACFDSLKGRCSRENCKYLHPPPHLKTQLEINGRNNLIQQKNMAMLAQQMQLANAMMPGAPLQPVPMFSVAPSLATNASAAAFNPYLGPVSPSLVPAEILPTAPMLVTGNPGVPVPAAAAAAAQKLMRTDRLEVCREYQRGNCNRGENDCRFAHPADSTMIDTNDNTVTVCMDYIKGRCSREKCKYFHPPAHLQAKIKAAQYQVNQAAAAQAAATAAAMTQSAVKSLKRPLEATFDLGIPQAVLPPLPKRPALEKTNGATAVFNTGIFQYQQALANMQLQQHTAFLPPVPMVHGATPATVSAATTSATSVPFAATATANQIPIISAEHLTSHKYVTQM
#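 MBNL1-His + Biotin-(CUG)12, cpd titration 92 nM–58 uM; Tb anti-His Ab 0.055 ng/ul, SA-XL665 5 nM (final); 60 min RT; ratiometric 665/545 nm, Ex 340 nm; normalized to buffer and full-complex controls.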
# TDP43 rescue = TDP-43 toxicity inhibition in yeast | TDP-43 expressing yeast growth rescue, BacTiter-Glo, 24 h | Potency, µM (series often up to 46.1 µM), for the others: at the top dose growth rescue (activation), hits mostly activators | 1.8% of 410,000 active | AID 652104; also: % of control where 0% means no effect; nearly all actives have a fitted effect of over 50% in size
#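 Cell-based yeast growth screen: TDP-43 expression induced in galactose, inoculum OD600=0.02 after raffinose pregrowth to mid-log. Read-out BacTiter-Glo luminescence at 24 hr, 30 deg C; inhibition of toxicity seen as signal increase.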
# Starred values were filed as active, the others as inactive; i = inactive; ? = inconclusive; · = no result given. Sampled rows, rich in hits. Any-hit rate of the full collection: about 2%. Unless noted, calls follow the shape of the dose curve; as a rule, active = well fitted curve in the direction sought with a large enough effect; inconclusive = small, poorly fitted or top-dose-only effect, or another doubt; inactive = no such curve, though single readings can be large; an effect the other way counts as inactive or inconclusive. Potency is read from the fitted curve at half-maximal effect.
SMILES,aSyn yeast inh,FUS suppressor,GRP78 ERSR act,Abeta rescue,MBNL1-CUG inh,TDP43 rescue
FC(F)(F)c1nc(=S)c2ccccc2[nH]1,-3.8%,i,-0.9%,i,18.1%,10µM*
CN1[C@@H]2CC[C@@H]1CC(OC(=O)[C@H](CO)c1ccccc1)C2 (some centres not stated),·,·,-3.2%,·,·,·
COc1ccc(/C=C/c2c(-c3ccc(OC)cc3)sc3ccc(N4CCOCC4)cc23)cc1,1.2%,i,-0.5%,i,7.3%,4.6%
O=C(Cn1cc(SCc2cccc(Cl)c2)c2ccccc21)N1CCOCC1,?,?,0.9%,?,-13.5%,35.5µM*
O=C(O)c1cncc(C#CCC2CCCCC2)c1,2.6%,i,-1.3%,i,·,14.1µM*
CCn1c(C)c(C)c2cc(C(=O)N3CCCC3)ccc21,-1.5%,i,-4.8%,i,-2.4%,-10.6%
CCOC(=O)CC[C@H]1CC[C@]2(CCCN(C(=O)c3cccnc3)C2)O1,·,i,·,·,·,·
Cc1ccc(NS(=O)(=O)c2ccc(-c3cnc(C4CC4)o3)cc2)cc1,?,i,0.7%,i,4.2%,?
Cc1csc(NC(=O)c2ccc(COc3ccccc3F)o2)n1,·,i,·,·,·,·
O=S1(=O)CC2c3ccccc3CN2CN1Cc1ccc(F)cc1 (configuration not stated),·,i,·,·,·,·
COc1cccc(C(=O)OCn2nnc3ccccc3c2=O)c1OC,-2.7%,i,-1.3%,i,-9.7%,?
Cc1onc(-c2ccccc2Cl)c1C(=O)Nc1ccc(Br)cc1,1.7%,i,-1.6%,i,-4.1%,11.2µM*
COc1ccc(/C=C/C(=O)NC(=S)NNC(=O)c2ccco2)cc1,24.4%,i,0.3%,7.08µM*,6.8%,?
Cc1nc2cc(Cl)c(Cl)cc2n1-c1ccccn1,-3.4%,i,0.8%,i,·,12.6µM*
O=C(Nc1ccc(F)c(Cl)c1)C1Cc2c(-c3ccc4c(c3)OCO4)ccnc2O1 (configuration not stated),2.3%,i,-2.5%,i,·,29.1%
Cc1cc(-c2ccc(C)c(S(=O)(=O)NCc3ccc(Br)cc3)c2)on1,13.6%,i,-3.4%,i,2.4%,17.8µM*
COCc1cn(-c2ccc3c(c2)[C@@]2(CC(=O)N(C)C2c2ccccc2)C(=O)N3CC(C)C)nn1 (some centres not stated),·,i,·,·,·,·
Cc1oc(-c2ccccc2NC(=O)c2cccnc2)nc1CNC(=O)c1ccc(N(C)C)cc1,·,·,-5.1%,·,·,·
c1ccc(-c2ccc(C3=Nn4c(nnc4-c4ccccn4)SC3)cc2)cc1,·,i,·,·,·,·
COc1cccc(C2=NO[C@@H]3C(=O)N(Cc4ccccc4)C(=O)[C@H]23)c1OC,-0.9%,i,-4.7%,i,-13.4%,12.6µM*
O=C(Nc1ccc(Cl)c(Cl)c1)C1CCCN1S(=O)(=O)c1cccc2cccnc12 (configuration not stated),·,i,·,·,·,·
CCOc1ccccc1NC(=O)Cc1coc2ccc(C)cc12,12.6µM*,i,-1.6%,?,2.8%,·
Clc1ccc(C2Nc3cccc4cccc(c34)N2)c(Cl)c1,16.3%,i,0.2%,?,·,·
Clc1cccc(CNc2ccn3nc(-c4ccc(OCc5ccccc5)cc4)cc3n2)c1,-4.9%,i,2.7%,i,·,-3.3%
Cc1ccnc(Nc2nc(-c3ccccc3)cs2)c1,-22.1%,i,0.9%,i,7.7%,?
